This is a sample that favours compounds with a hit; in the whole collection about 10% have one here.
HEK293 tox – kills HEK 293 cells; HEK 293 viability, ATP luminescence (CellTiter-Glo), 48-72 h; Potency, µM (highest dose often 115 µM), hits mostly inhibitors; 6.6% of 94,000 active; AID 1345083; note: nearly all actives have a fitted effect of over 60% in size
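HEK 293 cells seeded at 250 cells/well were exposed to compound for 48 or 72 hr at 37 degree Celsius. Viability taken as ATP content by CellTiter-Glo luminescence.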
NIH3T3 tox – NIH 3T3 cell cytotoxicity. NIH 3T3 viability, CellTiter-Glo ATP luminescence, 48-72 h. Potency, µM (top dose mostly 96.7 µM), hits mostly inhibitors. 4.3% of 94,000 active. AID 1345082; note: nearly all actives have a fitted effect of over 55% in size
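Luminescent ATP readout (CellTiter-Glo, 10 min RT) after 48 or 72 hr compound exposure of NIH 3T3 cells seeded at 400 cells/well in 1536-well format; quantitative HTS.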
Luciferase inh – blocks purified firefly luciferase enzyme activity; P08659; purified P. pyralis luciferase, luminescence, biochemical; Potency, µM (doses to about 115 µM), actives largely listed as inhibitors; 2.5% of 76,000 active; AID 1347043; note: nearly all actives have a fitted effect of over 65% in size
Target sequence (P08659 whole entry, looked up): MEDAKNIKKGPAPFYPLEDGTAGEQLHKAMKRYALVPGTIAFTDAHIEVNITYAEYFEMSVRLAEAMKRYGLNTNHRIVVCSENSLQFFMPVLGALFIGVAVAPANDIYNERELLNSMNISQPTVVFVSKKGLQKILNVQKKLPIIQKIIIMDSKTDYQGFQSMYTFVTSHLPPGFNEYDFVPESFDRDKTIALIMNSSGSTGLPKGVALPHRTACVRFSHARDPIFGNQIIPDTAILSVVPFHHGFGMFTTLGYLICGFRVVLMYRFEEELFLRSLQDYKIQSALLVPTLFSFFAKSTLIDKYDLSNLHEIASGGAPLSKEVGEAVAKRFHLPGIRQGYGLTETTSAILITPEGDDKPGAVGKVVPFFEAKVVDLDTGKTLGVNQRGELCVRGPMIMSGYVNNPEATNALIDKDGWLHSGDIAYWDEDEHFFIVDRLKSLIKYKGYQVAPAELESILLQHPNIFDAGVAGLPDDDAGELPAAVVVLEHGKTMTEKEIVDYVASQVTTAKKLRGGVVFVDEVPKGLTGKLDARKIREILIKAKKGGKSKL
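Inhibitors were tested against purified firefly luciferase in a biochemical, low-substrate format (both substrates at 10uM) and luminescence measured with a CCD imager.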
hNpr1 antagonist – antagonists of human natriuretic peptide receptor Npr1; 1.6% of 76,000 active; Potency, µM (doses to about 46.3 µM), actives largely listed as inhibitors; P16066; HEK293 hNpr1 GloSensor cGMP, ANP-stimulated luminescence; calls by dose curve; note: nearly all actives have a fitted effect of over 60% in size
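Compound pre-incubated 30 min at room temperature on GloSensor-loaded HEK293 cells stably carrying hNpr1 and the pGS-40F cGMP biosensor. Stimulation uses hNppA at 0.1 nM final; luminescence is taken at baseline and 20 min post-agonist.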
GPT2 inhibitor – blocks human glutamate pyruvate transaminase 2 | Q8TD30 | Recombinant GPT2, coupled pyruvate oxidase/HRP Amplex Red fluorescence | Potency, µM (doses to about 57.7 µM), most hits filed as inhibitors | 0.25% of 100,000 active | AID 1671188; note: nearly all actives have a fitted effect of over 60% in size
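Fluorescence read-out: pyruvate from GPT2 turnover coupled to pyruvate oxidase, HRP and Amplex Red (0.2mM ThPP, 0.2U/mL PO and HRP, 50uM Amplex final). Substrates 250uM a-KG, 2mM L-alanine; enzyme 10ng/uL; 30 min RT.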
Each line names hits and unclear results; the compound was inactive in the other large screens. Unless noted, calls come from the whole dose curve; as a rule, active = well fitted curve in the direction sought with a large enough effect; inconclusive = small, poorly fitted or top-dose-only effect, or another doubt; inactive = no such curve, though single readings can be large; an effect the other way counts as inactive or inconclusive.

O=C1Nc2ccc(-c3ccccc3)cc2C(=O)N2CC[C@H](NS(=O)(=O)c3cccs3)[C@@H]12	HEK293 tox inconclusive, NIH3T3 tox 20µM
CCCN(C)c1nccnc1OC1CCN(C(=O)C(CC)CC)C1 (centres undefined)	HEK293 tox inconclusive, NIH3T3 tox inconclusive, Luciferase inh 32µM
O=C(NC1CCN(C(=O)c2ccc(-c3cccs3)cc2)CC1)C1CC1	HEK293 tox inconclusive, NIH3T3 tox inconclusive (no result: Luciferase inh, hNpr1 antagonist)
O=C1CC(c2ccccc2)N(C(=O)CNC(=O)c2[nH]nc3c2COc2ccccc2-3)CCCCCN1 (centres undefined)	HEK293 tox 32µM, NIH3T3 tox inconclusive
CCC(=O)N(C1CCOCC1)C1CCN(S(=O)(=O)c2ccc(OC)cc2)CC1	none
CC(NC(=O)c1ccc2nnc(Cc3ccco3)n2c1)c1ccc(F)cc1 (centres undefined)	none (no result: Luciferase inh, hNpr1 antagonist)
NC(=O)CCc1ccc(CC2CCN(C(=O)c3cccnc3)CC2)cc1	HEK293 tox inconclusive (no result: Luciferase inh, hNpr1 antagonist)
CN(C)c1ccc(CN2CCCC3(C2)C(=NC2CCCCC2)NC(=O)N3c2cc(F)cc(F)c2)cc1 (centres undefined)	HEK293 tox 79µM, NIH3T3 tox inconclusive (no result: Luciferase inh, hNpr1 antagonist)
COc1ccc2nc(C[C@@H]3C[C@@H](C(C)C)[C@H](CN4C(=O)C(C)=C(C)C4=O)C=C3C)[nH]c2c1	HEK293 tox inconclusive, NIH3T3 tox inconclusive
Cc1ccc(NC(=O)N2CCN(c3nnnn3-c3cccc(C(F)(F)F)c3)CC2)cc1F	HEK293 tox inconclusive, NIH3T3 tox inconclusive (no result: Luciferase inh, hNpr1 antagonist)
CN1C[C@@H](NC(=O)c2cccnc2)C[C@H]1c1nc(-c2cnccn2)no1	none
COc1cc2c(cc1OC)C(CNC(=O)c1ccc(C)cc1)N(C(=O)NC(C)C)CC2 (centres undefined)	HEK293 tox 40µM
CCN(CC)C(=O)N1CCCCC1c1nc(CCOc2ccc(F)cc2)no1 (centres undefined)	HEK293 tox inconclusive, NIH3T3 tox inconclusive (no result: Luciferase inh, hNpr1 antagonist)
CC(C)c1noc(-c2ccn3c(CNC(=O)c4ccc(F)cc4Cl)nnc3c2)n1	none
COc1ccc(-c2nc(C)nc3c2CN(C(C)=O)CC3)cc1	none
C=CCOC(=O)C1=C(C)N=C2SC=C(CC(=O)N3CCCC3)N2C1c1ccc(OC)cc1OC (centres undefined)	HEK293 tox inconclusive
COc1ccc(CC(=O)N2CC(=O)N(CCCc3ccccc3)CC(O)C2)cc1 (centres undefined)	HEK293 tox inconclusive (no result: Luciferase inh, hNpr1 antagonist, GPT2 inhibitor)
Cc1nn(-c2ccccc2)c2c1C(C1CC1)N(C1CN(C(=O)NC3CCCC3)C1)C2=O (centres undefined)	none (no result: Luciferase inh, hNpr1 antagonist, GPT2 inhibitor)
Cc1ccc(-c2noc([C@@H]3Cc4nc[nH]c4CN3Cc3ccc(CO)o3)n2)cc1	Luciferase inh 63µM
COc1ccc(-c2ccc3onc(C)c3n2)cc1OC	HEK293 tox inconclusive, NIH3T3 tox 40µM
O=C(Nc1cccc(F)c1)[C@@H]1C[C@@H](c2ccc(F)cc2)N([S+](=O)([O-])c2ccccc2)C1	HEK293 tox 35.5µM, NIH3T3 tox inconclusive
O=C(Nc1ncc(-c2cccc(F)c2)c2c1OCC2)c1ccc(F)c(Cl)c1	HEK293 tox 35.5µM, NIH3T3 tox inconclusive
COc1cccc(-c2cn3c(n2)N(C(=O)c2cccs2)CCC3)c1	HEK293 tox inconclusive, Luciferase inh 35µM
CCOc1ccccc1CN1CCCCCNC(=O)[C@@H]2CCC[C@@H]21	HEK293 tox inconclusive, NIH3T3 tox inconclusive
CC(C)CC[C@@H](O)[C@](C)(O)[C@H]1CC[C@@]2(O)C3=CC(=O)[C@@H]4C[C@@H](O)[C@@H](O)C[C@]4(C)[C@H]3CC[C@]12C	none (no result: HEK293 tox, NIH3T3 tox, Luciferase inh, hNpr1 antagonist)
C[S+](=O)([O-])N1CCC(Cn2ccc3c(N4CCOCC4)nc(-c4cccnc4)cc32)CC1	NIH3T3 tox 7.08µM
Oc1cccc(Nc2cnc3ccc(-c4ccc(F)cc4)nn23)c1	HEK293 tox inconclusive, NIH3T3 tox inconclusive, Luciferase inh 20µM
O=c1c2nc(NCc3ccccc3)ccc2ncn1Cc1ccccn1	HEK293 tox inconclusive, NIH3T3 tox 79µM
Cn1nc(N2CCC(NS(=O)(=O)c3ccccc3F)CC2)ccc1=O	none (no result: Luciferase inh, hNpr1 antagonist)
COc1ccccc1CN[C@H]1CC(C)(C)[C@@H]2C[C@@](C)(O)CC[C@]12CCC(=O)NCCc1c[nH]c2ccccc12	HEK293 tox 28µM, NIH3T3 tox 28µM, GPT2 inhibitor inconclusive
CN1C(=O)[C@@H]2C[C@@H](CN2C(=O)CCC(=O)O)Oc2ccccc21	none
COCCNc1ncccc1-c1noc([C@@H]2CCCN2Cc2ccncc2)n1	HEK293 tox inconclusive
O=C1Nc2ccccc2C12CCN(Cc1cccc3ccccc13)C2 (centres undefined)	HEK293 tox 79.4µM, NIH3T3 tox 79.4µM (no result: Luciferase inh, hNpr1 antagonist)
Cc1ccc(CNC(=O)CN2C(=O)C(c3ccccc3)=NC23CCCCC3)cc1	HEK293 tox inconclusive, NIH3T3 tox inconclusive
O=C(NC1CC1)c1ccc2nnc(-c3ccoc3)n2c1	none (no result: Luciferase inh, hNpr1 antagonist)
Cc1cc(C)c(CNC(=O)c2nc(-c3cccc(O)c3)cc3c2ccn3C)c(=O)[nH]1	HEK293 tox inconclusive, NIH3T3 tox 25µM
O=C(C[C@H]1NC(=O)c2ccccc2NC1=O)Nc1cccc(C(F)(F)F)c1	HEK293 tox 45µM, NIH3T3 tox inconclusive
COc1cccc(CN(Cc2ccccc2)[C@H]2C[C@H]3CCOC[C@@]3(c3ccccc3)C2)c1	HEK293 tox inconclusive (no result: Luciferase inh, hNpr1 antagonist, GPT2 inhibitor)
Cc1noc2c(NCc3cccnc3)cc(-c3ccc(Cl)cc3)nc12	HEK293 tox 100µM, NIH3T3 tox inconclusive
COC[C@H]1CCCN1Cc1cn(Cc2ccccc2)nc1-c1cc2ccccc2o1	HEK293 tox inconclusive, NIH3T3 tox inconclusive, Luciferase inh inconclusive
Fc1cccc(-c2cnc(Nc3cnccn3)c3c2CCO3)c1	HEK293 tox 100µM, NIH3T3 tox inconclusive, Luciferase inh inconclusive
OCCc1ccc(Nc2cnc3ccc(-c4cccc(CO)c4)nn23)cc1	HEK293 tox inconclusive, NIH3T3 tox inconclusive, Luciferase inh inconclusive
O=C(Nc1ccccc1)O[C@@H]1CO[C@H]2[C@@H]1OC[C@@H]2n1nnnc1-c1ccc2c(c1)OCCO2	Luciferase inh 45µM
COCc1cc(C[C@H]2CNCC[C@H]2CC(=O)N(C)Cc2ccccc2)no1	none
CC(C)(C)OC(=O)NCCCC(=O)N1CCC(n2c(=O)[nH]c3ccccc32)CC1	HEK293 tox inconclusive, hNpr1 antagonist 20µM
COc1ccc2ccc(OCc3nc(C(=O)NCc4cnc(C)cn4)co3)cc2c1	HEK293 tox inconclusive, NIH3T3 tox inconclusive
CCN1c2cc(C(=O)N3CCN(c4ccc(F)cc4)CC3)ccc2C(=O)N2CCCCC21 (centres undefined)	HEK293 tox 44.7µM

Screening data from PubChem BioAssay.
